This is an account of results in PubChem BioAssay (NCI).

SMILES strings stand for the structures. Compounds without any hit were thinned out: in the full panel of roughly 83,000, 20% have a hit.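 Treatment: one concentration, 48 hours, 96-well format. Scoring: percent growth, with anything below 10 considered active.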 Values without a mark were called inactive. Calls of active or inactive are those of the source.

The subject of the test is SK-MEL-5 melanoma. The experiment in a line: NCI-60 one-dose screen, 48 h (100 = growth as untreated, 0 = no growth, -100 = all killed). Conditions: 10 µM unless noted. As to the method: Growth inhibition of the SK-MEL-5 human tumor cell line is measured as a screen for anti-cancer activity. Cells are grown in 96 well plates and exposed to the test compound for 48 hours. Compounds are tested at a single concentration, which is 10^-5 M for most compounds. The reported endpoint is percent growth (GI% or GIPRCNT), where numbers from 0 - 100% represent growth inhibition, and numbers from -100% - 0 represent cell death. For example, a value of 40 represents 60% growth inhibition. A value of 0 means no net growth occurred over the course of the experiment. A value of -40 indicates 40% of cells at the beginning of the experiment died by the end of the experiment. A value of -100 means all cells are dead at the end of the experiment.
NCI-60 Human Tumor Cell Lines Screen was performed using the standard one-dose NCI protocol, which is described in more detail at https://dtp.cancer.gov/discovery_development/nci-60/default.htm.
Compounds with GIPRCNT values below 10 were considered active. Activity score was based on GIPRCNT using the following formula: […]
Score is 0 for GIPRCNT values of 100 or above, 50 for GIPRCNT values of 0, and 100 for GIPRCNT values of -100.
Turning to `S=c1[nH]c2cc(Cl)ccc2o1`, the growth is 99%.
For `COc1ccc(Nc2ncc(C(N)=O)c(NCCCNC(=O)C3CCC3)n2)cc1`, the growth is 88.3%.
In the case of `CCN(CC)CCCC(C)Nc1ccc2cc(OC)ccc2n1` (stereo not given) it was 107%; in that of `CCOC(=O)c1ccc2c(c1)c1c(C)c3ccncc3c(C)c1n2C`, -59.7% (active); in that of `O=C1Nc2ccc(F)cc2/C1=C\c1nc(-c2ccccc2F)n2ccccc12`, 89.7%.
Regarding `C#CCOc1cccc(-c2ncc3cc(NC(=O)CCl)ccc3n2)c1`, the growth was -65.2% (active).
The same measure for `CCCCCCCCn1ccc2cc(NC(=O)Cn3cc(CN4CCCCCC4)nn3)ccc21`: 0.757% (active); for `Cc1cc(F)ccc1S(=O)(=O)Nc1cc(-c2c(O)ccc3ccccc23)c(O)c2ccccc12`: -63.6% (active).
The same measure for `CCOC(=O)CSc1nc2sc3c(c2c(=O)n1-c1ccc([N+](=O)[O-])cc1)CCCCC3`: 88.7%.
Regarding `CCOC(=O)c1c2c(n3ccccc13)C(=O)c1ncccc1C2=O`, the growth was -17.8% (active).
For the compound `Cc1ccc(/C=C2\CN(C(=O)C(Cl)Cl)C/C(=C\c3ccc(C)cc3)C2=O)cc1`, the growth is -81.8% (active).
The same measure for `CCNC(=O)Oc1ccc(/C(=C(/C)Cc2ccc(OC)cc2)c2ccc(OCCN3CCCC3)cc2)cc1`: 57.7%; for `C=CCn1c(SCC(=O)Nc2ccc(C(=O)/C=C/c3cc(OC)c(OC)c(OC)c3)cc2)nnc1-c1cc(-c2ccc(OC)cc2)nc2ccccc12`: 94.9%; for `CCN1CCN(CC(=O)Nc2nc3ccc(NCc4ccc(Br)cc4)cc3s2)CC1`: 47.6%.
In the case of `COc1cccc2c(N=NC(=O)c3ccc(S(N)(=O)=O)cc3)c(O)[nH]c12` it was 99.4%.
The same measure for `COc1ccc(NC(=O)c2sc3nc4c(cc3c2N)CCCC4)cc1`: 5.04% (active).
`c1ccc(CNc2ccc3nc(CCC4CCCCC4)[nH]c3c2)cc1`: the growth is 43.2%.
`Cc1nc2ccccc2c(/C=C/c2ccc(C(F)(F)F)cc2)c1C(=O)/C=C/c1ccccc1`: the growth is -79% (active).
For `O=c1ccc2nc(C(F)(F)F)nn(-c3ccccc3)c-2c1`, the growth is 32.7%.
The same measure for `COc1ccc(-c2cn(-c3ccc(Cl)cc3)c(SCC(=O)c3ccc([N+](=O)[O-])cc3)n2)cc1`: 88.2%; for `O=C1c2cccnc2C(=O)c2c1c(C(=O)OCCCN1CCCCC1)c1ccccn21`: -96.2% (active).
For the compound `Cc1c2cc[nH]c(=O)c2c(C)c2c1[nH]c1ccc(OC(=O)c3ccccc3)cc12`, the growth is -26.9% (active).
In the case of `Fc1ccc2c(c1)c(-c1nc(-c3c[nH]c4ncccc34)cs1)cn2CCCN1CCOCC1` it was 43.7%; in that of `C[C@H]1[C@H](C)CC[C@]2(C(=O)O)CC[C@]3(C)C(=CC[C@@H]4[C@@]5(C)C[C@@H](Cc6cn([C@@H]7O[C@H](CO)[C@@H](O)[C@H](O)[C@H]7O)nn6)[C@H](O)C(C)(C)[C@@H]5CC[C@]43C)[C@H]12`, 94.2%; in that of `O=C(Nc1cccc(NC(=O)C2CCCCC2)c1)c1ccccn1`, 99.7%.
Consider `NC(=O)OCCn1cc(-c2nc(-c3c[nH]c4ncccc34)cs2)c2ccccc21`, for which the growth is 18.5%.
The same measure for `COC(=O)Cc1nc(C#N)c(N(C)C)o1`: 102%; for `Clc1nccc2c(-c3csc(-c4c[nH]c5ccccc45)n3)c[nH]c12`: 55.8%; for `Cc1c(N2CN3C[C@H](C)N4CN(c5c(C)n(C)n(-c6ccccc6)c5=O)CN5C[C@@H](C)N(C2)C3C54)c(=O)n(-c2ccccc2)n1C` (stereo not given in full): 102%.
As for `CCN1C(=O)N(CC)C2C1NN=C1SCC(=O)N12` (stereo not given), the growth was 101%.
Take `CCn1cc(C2=C(c3cn(C)c4ncccc34)C(=O)NC2=O)c2cccnc21`: the growth is 86.3%.
As for `CCOC(=O)c1c(C)nc2c(c1N)CC(=O)N2Cc1cc(OC)c(OC)c(OC)c1`, the growth was 23%.
As for `Cc1c2cnccc2c(C)c2c1c1cc(C3OCCCO3)ccc1n2C`, the growth is -95.8% (active).
In the case of `Cc1ccc2[nH]c(-c3ccc(S(C)(=O)=O)cc3)c(/C=N/N=C(N)N)c2c1` it was 29.1%.
The same measure for `Cc1nn(-c2ccccc2)c(/N=C/N(C)C)c1/C=C/C(=O)c1ccc(Cl)cc1`: 89.3%; for `COc1cc(-c2nc(SCCC(C)C)nc(N3CCOCC3)c2C#N)cc(OC)c1OC`: 102%.
In the case of `CC(/C=C1\SC(=S)N(CC(=O)NC(Cc2c[nH]c3ccccc23)C(=O)O)C1=O)=C\c1ccccc1` (stereo not given) it was 96.4%; in that of `COc1ccc2nc3ccccc3c(NCc3ccccc3)c2c1`, 18.8%.
As to `O=C(CCC(=O)c1nc2ncccc2[nH]1)NN1C(=O)CSC1c1ccc(Cl)cc1` (stereo not given), the growth was 104%.
With `O=C(CBr)CN1C(=O)c2ccccc2C1=O`, the growth is 111%.
